{"source": "the supplement of paper PMC11732987", "about": "“Enantioselective OTUD7B fragment discovery through chemoproteomics screening and high-throughput optimisation” (Communications Chemistry, 2025)", "test_in_all_cases": "log2 ratio of Biotin-Ahx-Ub-VS probe labelling (fragment/DMSO); higher = less target engagement (more negative = stronger competition), active = hit call of the paper (q ≤ 0.05, log2 ratio ≤ -1)", "conditions_in_all_cases": "compound concentration: 200 uM; treatment time: 3 h", "key": {"ALG13": {"molecular_target": "T1, ALG13 (UniProt Q9NP73)", "T1 sequence (whole entry)": "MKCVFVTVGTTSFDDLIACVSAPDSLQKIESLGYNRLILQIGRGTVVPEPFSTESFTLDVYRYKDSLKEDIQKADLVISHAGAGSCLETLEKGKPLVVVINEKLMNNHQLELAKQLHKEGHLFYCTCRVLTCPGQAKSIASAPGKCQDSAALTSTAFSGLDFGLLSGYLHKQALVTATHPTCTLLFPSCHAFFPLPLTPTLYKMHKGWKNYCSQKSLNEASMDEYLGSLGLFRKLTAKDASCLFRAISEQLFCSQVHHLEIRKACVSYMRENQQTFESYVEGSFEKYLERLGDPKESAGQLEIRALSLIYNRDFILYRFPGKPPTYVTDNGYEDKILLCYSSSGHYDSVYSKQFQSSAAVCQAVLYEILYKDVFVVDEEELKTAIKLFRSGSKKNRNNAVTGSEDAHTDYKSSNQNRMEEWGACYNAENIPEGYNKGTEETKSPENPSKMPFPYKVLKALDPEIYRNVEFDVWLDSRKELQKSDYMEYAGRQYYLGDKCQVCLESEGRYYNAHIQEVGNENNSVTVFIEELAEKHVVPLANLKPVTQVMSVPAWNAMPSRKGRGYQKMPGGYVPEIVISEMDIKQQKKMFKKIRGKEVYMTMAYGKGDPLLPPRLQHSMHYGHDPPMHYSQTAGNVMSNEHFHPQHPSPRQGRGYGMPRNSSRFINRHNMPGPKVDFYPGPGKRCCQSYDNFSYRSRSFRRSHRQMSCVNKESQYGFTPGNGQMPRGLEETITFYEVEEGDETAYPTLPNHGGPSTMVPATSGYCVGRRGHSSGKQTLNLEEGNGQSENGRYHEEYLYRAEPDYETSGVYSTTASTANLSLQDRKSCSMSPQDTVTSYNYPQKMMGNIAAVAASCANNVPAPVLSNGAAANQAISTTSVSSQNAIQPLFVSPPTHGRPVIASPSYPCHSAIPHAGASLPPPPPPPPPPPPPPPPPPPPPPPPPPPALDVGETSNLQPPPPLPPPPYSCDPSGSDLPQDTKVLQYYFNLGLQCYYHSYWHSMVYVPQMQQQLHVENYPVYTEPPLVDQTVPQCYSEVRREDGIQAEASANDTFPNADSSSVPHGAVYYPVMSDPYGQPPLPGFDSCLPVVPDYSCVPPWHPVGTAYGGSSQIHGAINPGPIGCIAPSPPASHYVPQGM", "method_in_brief": "(§1)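 Triplicate samples of HEK293T lysate, 495 µg each, received fragment at 200 µM or vehicle for 3 h, followed by Biotin-Ahx-Ub-VS (0.5 µM final) for 1 h. After NeutrAvidin enrichment of labelled DUBs and LysC/trypsin digestion, peptides were run by diaPASEF LC-MS/MS. The values are average log2 fragment/vehicle ratios from global-median-normalised Spectronaut label-free quantities, tested by unpaired t-test on proteins having ≥2 unique peptides.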"}, "ATXN3": {"molecular_target": "ATXN3 (UniProt P54252)", "sequence (P54252 whole entry)": "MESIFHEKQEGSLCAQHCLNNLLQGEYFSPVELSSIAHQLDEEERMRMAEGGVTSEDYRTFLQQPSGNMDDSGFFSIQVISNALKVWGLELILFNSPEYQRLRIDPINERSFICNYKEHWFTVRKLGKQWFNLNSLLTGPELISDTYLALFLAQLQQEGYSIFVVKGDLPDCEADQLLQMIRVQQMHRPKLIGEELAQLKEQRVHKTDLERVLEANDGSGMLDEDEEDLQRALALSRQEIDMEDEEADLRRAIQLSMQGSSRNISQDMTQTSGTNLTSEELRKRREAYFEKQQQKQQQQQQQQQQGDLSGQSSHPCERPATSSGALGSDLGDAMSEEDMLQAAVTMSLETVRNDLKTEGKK", "method_in_brief": "as §1"}, "BAP1": {"molecular_target": "T2, BAP1 (UniProt Q92560)", "T2 sequence (whole entry)": "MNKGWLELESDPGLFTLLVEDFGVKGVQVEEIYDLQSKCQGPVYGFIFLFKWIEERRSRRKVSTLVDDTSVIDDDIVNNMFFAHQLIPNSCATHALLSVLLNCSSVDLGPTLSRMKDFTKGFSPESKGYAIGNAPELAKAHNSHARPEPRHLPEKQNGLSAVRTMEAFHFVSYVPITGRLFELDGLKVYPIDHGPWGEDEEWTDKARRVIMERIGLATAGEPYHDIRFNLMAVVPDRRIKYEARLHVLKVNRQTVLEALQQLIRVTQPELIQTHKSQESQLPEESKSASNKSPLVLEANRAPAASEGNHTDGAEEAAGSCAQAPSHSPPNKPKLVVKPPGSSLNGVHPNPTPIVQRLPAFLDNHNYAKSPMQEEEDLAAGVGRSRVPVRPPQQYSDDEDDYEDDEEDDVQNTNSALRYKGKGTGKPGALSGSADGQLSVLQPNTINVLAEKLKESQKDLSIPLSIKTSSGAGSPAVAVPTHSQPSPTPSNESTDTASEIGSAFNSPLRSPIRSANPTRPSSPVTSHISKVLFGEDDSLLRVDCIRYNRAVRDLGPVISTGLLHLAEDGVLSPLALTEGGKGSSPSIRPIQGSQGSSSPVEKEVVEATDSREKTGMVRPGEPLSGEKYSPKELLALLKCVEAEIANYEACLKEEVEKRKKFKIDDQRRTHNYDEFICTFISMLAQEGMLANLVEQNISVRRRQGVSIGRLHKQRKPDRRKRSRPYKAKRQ", "method_in_brief": "as §1"}, "EIF3F": {"molecular_target": "EIF3F (UniProt O00303)", "sequence (O00303 whole entry)": "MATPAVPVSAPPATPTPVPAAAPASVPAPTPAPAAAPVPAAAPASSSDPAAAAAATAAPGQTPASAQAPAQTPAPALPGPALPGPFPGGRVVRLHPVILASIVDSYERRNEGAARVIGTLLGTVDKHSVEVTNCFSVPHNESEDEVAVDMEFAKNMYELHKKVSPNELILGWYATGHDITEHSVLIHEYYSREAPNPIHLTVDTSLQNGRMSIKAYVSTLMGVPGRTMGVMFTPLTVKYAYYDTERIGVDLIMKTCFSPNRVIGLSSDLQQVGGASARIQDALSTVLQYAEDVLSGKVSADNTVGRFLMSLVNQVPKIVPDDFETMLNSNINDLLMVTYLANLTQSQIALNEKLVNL", "method_in_brief": "as §1"}, "EIF3H": {"molecular_target": "EIF3H (UniProt O15372)", "sequence (O15372 whole entry)": "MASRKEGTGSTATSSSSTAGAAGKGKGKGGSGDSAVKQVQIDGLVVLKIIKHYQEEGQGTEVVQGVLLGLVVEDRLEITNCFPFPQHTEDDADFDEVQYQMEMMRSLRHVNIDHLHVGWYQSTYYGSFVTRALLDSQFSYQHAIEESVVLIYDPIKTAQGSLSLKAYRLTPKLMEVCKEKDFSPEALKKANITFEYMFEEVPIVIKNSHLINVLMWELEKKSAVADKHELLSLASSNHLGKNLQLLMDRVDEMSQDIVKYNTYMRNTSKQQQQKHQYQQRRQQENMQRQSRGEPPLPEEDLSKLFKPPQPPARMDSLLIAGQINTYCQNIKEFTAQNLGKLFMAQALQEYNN", "method_in_brief": "as §1"}, "FAM105A": {"molecular_target": "T3, FAM105A (UniProt Q9NUU6)", "T3 sequence (whole entry)": "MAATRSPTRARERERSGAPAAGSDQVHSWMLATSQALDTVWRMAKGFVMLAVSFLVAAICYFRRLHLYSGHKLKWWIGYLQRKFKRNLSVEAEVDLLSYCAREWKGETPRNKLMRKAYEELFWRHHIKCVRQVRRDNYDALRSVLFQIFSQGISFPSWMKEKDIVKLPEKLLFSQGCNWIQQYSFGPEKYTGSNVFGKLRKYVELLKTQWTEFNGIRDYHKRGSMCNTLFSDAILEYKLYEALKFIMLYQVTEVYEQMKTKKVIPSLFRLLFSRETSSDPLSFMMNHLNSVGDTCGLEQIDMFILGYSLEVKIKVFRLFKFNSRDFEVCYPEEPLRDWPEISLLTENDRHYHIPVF", "method_in_brief": "as §1"}, "OTUB1": {"molecular_target": "OTUB1 (UniProt Q96FW1)", "sequence (Q96FW1 whole entry)": "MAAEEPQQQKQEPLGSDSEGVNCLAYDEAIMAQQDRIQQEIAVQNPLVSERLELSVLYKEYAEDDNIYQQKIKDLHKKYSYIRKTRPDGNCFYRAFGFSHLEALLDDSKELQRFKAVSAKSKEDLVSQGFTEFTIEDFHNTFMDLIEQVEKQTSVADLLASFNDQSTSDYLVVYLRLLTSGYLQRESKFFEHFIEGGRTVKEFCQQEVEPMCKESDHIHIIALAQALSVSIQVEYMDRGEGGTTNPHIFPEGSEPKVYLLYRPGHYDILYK", "method_in_brief": "as §1"}, "OTUD4": {"molecular_target": "T4, OTUD4 (UniProt Q01804)", "T4 sequence (whole entry)": "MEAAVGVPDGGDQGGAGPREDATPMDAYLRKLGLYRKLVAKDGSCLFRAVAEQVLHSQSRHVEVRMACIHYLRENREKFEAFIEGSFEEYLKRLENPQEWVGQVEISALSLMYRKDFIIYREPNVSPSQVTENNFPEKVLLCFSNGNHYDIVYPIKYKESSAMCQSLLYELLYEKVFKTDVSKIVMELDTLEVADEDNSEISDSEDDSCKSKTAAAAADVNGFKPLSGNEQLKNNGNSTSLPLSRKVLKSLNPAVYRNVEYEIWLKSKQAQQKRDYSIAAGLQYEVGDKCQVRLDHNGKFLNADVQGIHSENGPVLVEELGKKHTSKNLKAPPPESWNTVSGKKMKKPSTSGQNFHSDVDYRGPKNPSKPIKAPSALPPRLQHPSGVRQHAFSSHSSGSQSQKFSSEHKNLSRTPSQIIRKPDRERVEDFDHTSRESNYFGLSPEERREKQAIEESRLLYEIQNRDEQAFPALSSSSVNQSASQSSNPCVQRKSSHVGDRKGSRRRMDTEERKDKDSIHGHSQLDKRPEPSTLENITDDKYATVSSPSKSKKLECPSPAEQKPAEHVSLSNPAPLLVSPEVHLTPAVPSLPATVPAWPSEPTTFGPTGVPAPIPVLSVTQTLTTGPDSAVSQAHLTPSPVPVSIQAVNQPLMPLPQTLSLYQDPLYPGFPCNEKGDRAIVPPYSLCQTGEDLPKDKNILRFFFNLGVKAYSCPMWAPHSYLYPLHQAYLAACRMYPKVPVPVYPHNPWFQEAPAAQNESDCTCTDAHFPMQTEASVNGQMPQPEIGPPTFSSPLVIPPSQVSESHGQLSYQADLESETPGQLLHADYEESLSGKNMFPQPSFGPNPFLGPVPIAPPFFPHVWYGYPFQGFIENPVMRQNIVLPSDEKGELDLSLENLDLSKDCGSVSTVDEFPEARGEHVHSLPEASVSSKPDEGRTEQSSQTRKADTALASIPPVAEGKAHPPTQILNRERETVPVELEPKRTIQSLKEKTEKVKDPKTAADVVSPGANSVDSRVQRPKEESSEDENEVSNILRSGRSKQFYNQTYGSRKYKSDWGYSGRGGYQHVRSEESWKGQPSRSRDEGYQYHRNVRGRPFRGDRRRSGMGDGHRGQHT", "method_in_brief": "as §1"}, "OTUD5": {"molecular_target": "T5, OTUD5 (UniProt Q96G74)", "T5 sequence (whole entry)": "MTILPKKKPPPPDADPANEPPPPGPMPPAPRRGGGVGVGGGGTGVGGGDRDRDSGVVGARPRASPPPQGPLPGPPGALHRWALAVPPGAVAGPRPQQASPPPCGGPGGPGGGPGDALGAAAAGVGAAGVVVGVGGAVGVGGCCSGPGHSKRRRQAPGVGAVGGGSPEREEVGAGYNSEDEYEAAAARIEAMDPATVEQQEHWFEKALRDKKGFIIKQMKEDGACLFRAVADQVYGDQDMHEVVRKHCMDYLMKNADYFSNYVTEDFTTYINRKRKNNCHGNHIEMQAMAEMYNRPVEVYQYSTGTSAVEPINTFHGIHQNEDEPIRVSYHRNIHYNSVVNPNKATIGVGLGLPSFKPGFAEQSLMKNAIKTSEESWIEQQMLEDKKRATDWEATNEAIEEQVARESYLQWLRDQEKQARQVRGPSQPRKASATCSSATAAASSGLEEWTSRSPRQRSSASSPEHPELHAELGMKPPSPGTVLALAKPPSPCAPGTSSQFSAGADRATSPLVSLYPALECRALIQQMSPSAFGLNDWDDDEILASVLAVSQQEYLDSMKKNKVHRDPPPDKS", "method_in_brief": "as §1"}}, "note": "Unmarked numbers belong to inactive results."}
{"compound": "Cc1ccccc1C1(CNC(=O)CCl)CCOCC1", "values": [{"measurement": "log2 ratio of Biotin-Ahx-Ub-VS probe labelling", "setting": "ALG13", "result": 0.22}, {"measurement": "log2 ratio of Biotin-Ahx-Ub-VS probe labelling", "setting": "ATXN3", "result": -0.273}, {"measurement": "log2 ratio of Biotin-Ahx-Ub-VS probe labelling", "setting": "BAP1", "result": "-1.23 (active)"}, {"measurement": "log2 ratio of Biotin-Ahx-Ub-VS probe labelling", "setting": "EIF3F", "result": 0.0678}, {"measurement": "log2 ratio of Biotin-Ahx-Ub-VS probe labelling", "setting": "EIF3H", "result": 0.00175}, {"measurement": "log2 ratio of Biotin-Ahx-Ub-VS probe labelling", "setting": "FAM105A", "result": 0.0441}, {"measurement": "log2 ratio of Biotin-Ahx-Ub-VS probe labelling", "setting": "OTUB1", "result": -0.0623}, {"measurement": "log2 ratio of Biotin-Ahx-Ub-VS probe labelling", "setting": "OTUD4", "result": -0.322}, {"measurement": "log2 ratio of Biotin-Ahx-Ub-VS probe labelling", "setting": "OTUD5", "result": -0.157}]}
